The record followed here is the supplement of paper PMC6522484.

± gives the standard deviation of the averaged measurements.

In assay [1] the test system is DLD1. Nature of the assay: cell viability (CellTiter-Glo) relative to plate median (fraction of plate median); higher = more viable cells. As to conditions: 5 µM; treatment time 24 h; reporter: 7TFP. The method in brief:
(§1)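 Library compounds were added at a final concentration of 5 µM for 24 h to colorectal cancer cells stably transduced with a lentiviral TCF/Wnt firefly luciferase reporter. Reported values are firefly luciferase or CellTiterGlo luminescence, normalised per well to the plate median. Each value averages two independent replicates.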

The subject of assay [2] is HCT116. Described as above. As to conditions: 5 µM; treatment time 24 h; reporter: TCF4/Wnt. In outline: as §1
Assay [3] has as its system SW480. The description is as above. The note with it: 5 µM; treatment time 24 h; reporter: 7TFP. The method in brief:
as §1

Assay [4] has as its system DLD1. Nature of the assay: TCF/Wnt firefly luciferase reporter signal relative to plate median (fraction of plate median); higher = higher Wnt reporter signal. The note with it: 5 µM; treatment time 24 h; reporter: 7TFP. The method in brief:
as §1

In assay [5] the test system is SW480. The assay is described as above. The note with it: 5 µM; treatment time 24 h; reporter: 7TFP. In outline: as §1
Assay [6] has as its system DLD1. In words: cell viability (CellTiter-Glo) relative to plate median (fraction of plate median); higher = more viable cells. The note with it: 10 µM, treatment time 24 h. In outline:
(§2)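 Reporter and viability luminescence were measured in colorectal cancer cells stably carrying lentiviral TCF/Wnt firefly luciferase reporters. The cells were exposed to kinase inhibitor library compounds at a final 10 µM for 24 h, starting 24 h after seeding in 384-well plates. Each well was normalised to the plate median (webcellHTS2, additive, no log transformation), and two independent replicates were averaged.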

The subject of assay [7] is HCT116. Described as above. As to conditions: 10 µM; treatment time 24 h; reporter: TCF4/Wnt. In outline:
as §2

In assay [8] the test system is SW480. The description is as above. As to conditions: 10 µM; treatment time 24 h; reporter: 7TFP. The method in brief: as §2
Assay [9] relates to DLD1. Nature of the assay: TCF/Wnt firefly luciferase reporter signal relative to plate median (fraction of plate median); higher = higher Wnt reporter signal. The note with it: 10 µM, treatment time 24 h. In outline: as §2
Assay [10] relates to HCT116. Described as above. As to conditions: 10 µM; treatment time 24 h; reporter: TCF4/Wnt. In outline: as §2
For assay [11], the system named is SW480. The assay is described as above. As to conditions: 10 µM; treatment time 24 h; reporter: 7TFP. In outline:
as §2

For `CNC(C)C(O)c1ccccc1` (stereo unspecified), the cell viability stood at 1.08 ± 0.021 in the assay on DLD1 [1], 1.09 ± 0.014 in the assay with HCT116 [2] and 1.07 ± 0.042 in the assay with SW480 [3]. Also, the results for the “TCF/Wnt firefly luciferase reporter signal” value in the assay on DLD1 [4] and in the assay on SW480 [5] were 1.1 ± 0.078 and 0.905 ± 0.071, respectively.
The matching figures for `O=C(NC(=O)c1c(F)cccc1F)Nc1ccc(Cl)cc1`: 1.01 ± 0.021, 0.939 ± 0.07, 1.01 ± 0.016, 0.914 ± 0.18 and 0.876 ± 0.044.
On to `Cc1cc2c(C(C)C)c(O)c(O)c(C=O)c2c(O)c1-c1c(C)cc2c(C(C)C)c(O)c(O)c(C=O)c2c1O`, for which the cell viability in the assay with DLD1 [1] came out at 0.974 ± 0.037; in the assay with HCT116 [2], 0.969 ± 0.044; in the assay on SW480 [3] it was 0.976 ± 0.03. The “TCF/Wnt firefly luciferase reporter signal” value was found to be 0.966 ± 0.048 in the assay with DLD1 [4] and 1.04 ± 0.11 in the assay on SW480 [5].
Turning to `CC(C)C[C@H]1C(=O)N2CCC[C@H]2[C@]2(O)O[C@](NC(=O)[C@@H]3C=C4c5cccc6[nH]c(Br)c(c56)C[C@H]4N(C)C3)(C(C)C)C(=O)N12`, the results for the cell viability in the assay with DLD1 [1], in the assay on HCT116 [2] and in the assay on SW480 [3] were 1.05 ± 0.014, 0.974 ± 0.08 and 1.07 ± 0.014, respectively. For the same compound, the figures for the “TCF/Wnt firefly luciferase reporter signal” value with DLD1 [4] and in the assay on SW480 [5] were 0.985 ± 0.021 and 0.931 ± 0.052, respectively.
As for `COc1c2c(cc3c1OCO3)CC[N+](C)=C2`, the cell viability came to 0.978 ± 0.046 with DLD1 [1], 0.945 ± 0.072 in the assay on HCT116 [2] and 0.991 ± 0.07 in the assay on SW480 [3]. The “TCF/Wnt firefly luciferase reporter signal” value in the assay with DLD1 [4] was determined as 1 ± 0.036; in the assay with SW480 [5], 1.075 ± 0.0071.
Consider `CC(C)(C)c1cc(C=C(C#N)C#N)cc(Br)c1O`, for which the cell viability in the assay on DLD1 [6] (reporter: 7TFP) was determined as 0.79 ± 0.03; with DLD1 [6] (reporter: TCF4/Wnt), 0.804 ± 0.18; with HCT116 [7] it was 0.966 ± 0.16; with SW480 [8], 0.91 ± 0.035. The “TCF/Wnt firefly luciferase reporter signal” value in the assay with DLD1 [9] (reporter: 7TFP) turned out to be 1.2 ± 0.092; with DLD1 [9] (reporter: TCF4/Wnt), 1.07 ± 0.18; with HCT116 [10] it was 1.38 ± 0.25; in the assay with SW480 [11] it was 1.3 ± 0.11.
`Cc1ccccc1-n1c(Cn2ncc3c(N)ncnc32)nc2cccc(C)c2c1=O`: the cell viability is 1.07 ± 0.028 with DLD1 [6] (reporter: 7TFP), 1.03 in the assay on DLD1 [6] (reporter: TCF4/Wnt), 1.22 ± 0.21 in the assay with HCT116 [7] and 1 ± 0.036 with SW480 [8]. Also, the “TCF/Wnt firefly luciferase reporter signal” value was found to be 1.11 ± 0.13 in the assay on DLD1 [9] (reporter: 7TFP), 0.77 ± 0.022 in the assay on DLD1 [9] (reporter: TCF4/Wnt), 0.604 ± 0.42 with HCT116 [10] and 0.879 ± 0.2 in the assay on SW480 [11].
For `CN1CCCCC1c1ccc(-c2cccnc2)nc1` (stereo unspecified), the cell viability with DLD1 [1] came out at 0.963 ± 0.024; in the assay with HCT116 [2], 0.901 ± 0.12; with SW480 [3], 1.01 ± 0.027. Moreover, the “TCF/Wnt firefly luciferase reporter signal” value stood at 1.03 ± 0.021 in the assay on DLD1 [4] and 0.983 ± 0.096 in the assay with SW480 [5].
On to `C[C@H]1C(=O)O[C@@H]2CCN3CC=C(COC(=O)[C@](C)(O)[C@]1(C)O)[C@H]23`, for which the cell viability with DLD1 [1] came to 1 ± 0.023; in the assay with HCT116 [2], 1.04 ± 0.09; in the assay with SW480 [3], 1.015 ± 0.0071. In addition, the “TCF/Wnt firefly luciferase reporter signal” value in the assay on DLD1 [4] turned out to be 0.919 ± 0.035; in the assay with SW480 [5], 0.998 ± 0.06.
The matching figures for `CC(CCc1ccccc1)NC(C)C(O)c1ccc(O)cc1` (stereo unspecified): 0.942 ± 0.064, 0.904 ± 0.061, 0.902, 1.2 ± 0.11 and 1.12 ± 0.014.
For `CCCC(C)C1(CC)C(=O)NC(=S)NC1=O` (stereo unspecified), the cell viability was 1.005 ± 0.0071 in the assay with DLD1 [1], 1.03 ± 0.11 with HCT116 [2] and 1.02 ± 0.035 with SW480 [3]. The “TCF/Wnt firefly luciferase reporter signal” value in the assay on DLD1 [4] came to 1.16 ± 0.15; in the assay with SW480 [5], 0.974 ± 0.065.
With `C=C(C)[C@H]1Cc2c(ccc3c(=O)c4c(oc23)COc2cc(OC)c(OC)cc2-4)O1`, the results for the cell viability in the assay on DLD1 [1], in the assay with HCT116 [2] and in the assay on SW480 [3] were 1.07 ± 0.12, 1 ± 0.041 and 1.12 ± 0.2, respectively. The figures for the “TCF/Wnt firefly luciferase reporter signal” value in the assay on DLD1 [4] and with SW480 [5] were 1.04 ± 0.099 and 0.919 ± 0.13, respectively.
